DT40 TDP1 no CPT: qHTS for Inhibitors of human tyrosyl-DNA phosphodiesterase 1 (TDP1): qHTS in cells in absence of CPT; Potency, µM (top dose mostly 46.2 µM), inactives show at the top dose activity change, negative = growth inhibition, usual class: inhibitors; actives 15% (n = 420,000); DT40 Tdp1-/- hTDP1 cells, no CPT, ATP luminescence, 48 h; also: % is scaled to controls: 0 for no effect and ±100 for the full control effect; nearly all actives have a fitted effect of over 55% in size
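Readout: luminescence from CellTiter-Glo after 30 min in the dark at RT. Cells: DT40 Tdp1-/- with stable hTDP1, 400/well. Exposure: compounds alone, ≥48 hr, 37 °C.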
DT40 TDP1 CPT: DT40-hTDP1 cell growth loss with CPT. chicken DT40 Tdp1-/-;hTDP1 cells + 20 nM CPT, ATP luminescence, 48 h. Potency, µM (top dose mostly 46.2 µM), for the others: at the top dose activity change, negative = growth inhibition, usual class: inhibitors. actives 12% (n = 420,000); also: % is scaled to controls: 0 for no effect and ±100 for the full control effect; nearly all actives have a fitted effect of over 55% in size
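Chicken DT40 Tdp1-/- cells stably complemented with human TDP1 were seeded at 400 cells/well in medium containing 20 nM camptothecin, exposed to pin-transferred compounds, and grown at 37 °C for at least 48 hr. Viability was read as ATP luminescence.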
HT1080 IDH1KD tx: toxicity to HT-1080 IDH1 knockdown cells (counter line); actives 2% (n = 360,000); HT-1080 IDH1 knockdown viability, ATP luminescence, 48 h; AID 686971; Potency, µM (titrated, usually from 46.1 µM), for the others: at the highest dose activity, negative = toxicity, usual class: cytotoxic;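 also: 0% = DMSO wells and -100% = cell-free medium wells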
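Viability of IDH1-knockdown HT-1080 fibrosarcoma cells was assessed by CellTiter-Glo after 48 h at 37 °C with titrated compound; concentration-effect curves were classified by fit quality and response size.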
TGFb SMAD3 inh: inhibitors of TGF-b signaling | HepG2 CAGA-GFP TGF-b/SMAD3 reporter, GFP fluorescence, 18 h; TGF-beta stimulated, 500 pg/mL final | Potency, µM (top dose mostly 46.1 µM), for the others: at the highest dose activity, negative = inhibition, actives largely listed as inhibitors | actives 1.2% (n = 410,000); also: % is scaled to controls: 0 for no effect and ±100 for the full control effect; nearly all actives have a fitted effect of over 65% in size
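HEPG2 CAGA-GFP reporter cells (1000/well, DMEM with 1% FBS) received compounds, then recombinant TGF-beta at 500 pg/mL final for 18 hours at 37 degrees C. Per-cell GFP summed per well was normalised to unstimulated and stimulated DMSO controls before curve fitting.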
HepG2 viability: counter-screen for TGF-b inhibitors: cytotoxicity in HepG2 cells | Potency, µM (highest dose often 46.1 µM), for the others: at the top dose activity change, negative = cytotoxicity, most hits filed as cytotoxic | HepG2 CAGA-GFP viability, ATP luminescence, 18 h | actives 0.76% (n = 410,000) | AID 588856
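HepG2 CAGA-GFP cells (1000/well, DMEM with 1% FBS) received compound, then TGF-beta at 500 pg/mL final, and were incubated 18 hours at 37 degrees C. Viability was read by CellTiter-Glo luminescence. Media-only wells were set as complete cell-killing and DMSO as no toxicity.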
HT1080-NT tox: kills 2HG-producing HT-1080-NT fibrosarcoma cells | HT-1080-NT fibrosarcoma viability, CellTiter-Glo ATP luminescence, 48 h | Potency, µM (series often up to 46.1 µM), for inactives: at the highest dose activity, negative = less viability, hits mostly cytotoxic | actives 1.6% (n = 360,000) | AID 686970;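 also: NT is the 2HG producing partner of a matched IDH1 knockdown line; 0% = DMSO-treated cells and -100% = media-only wells without cells; nearly all actives have a fitted effect of over 55% in size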
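Toxicity toward the 2HG-producing NT line was scored as %Activity, normalised to DMSO and no-cell wells, from CellTiter-Glo luminescence after 48 hours' treatment.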
The depositor's hits bear a star; u = inconclusive; x = not tested or not shown; ! = not confirmed by another sample; [ ] = another dose, or the depositor's remark. Most compounds without a hit are left out; they make up all but 17% or so of the library. Calls follow the shape of the dose curve; as a rule, active = well fitted curve in the direction sought with a large enough effect; inconclusive = small, poorly fitted or top-dose-only effect, or another doubt; inactive = no such curve, though single readings can be large; an effect the other way counts as inactive or inconclusive. Potency is read from the fitted curve at half-maximal effect.

SMILES	DT40 TDP1 no CPT	DT40 TDP1 CPT	HT1080 IDH1KD tx	TGFb SMAD3 inh	HepG2 viability	HT1080-NT tox
O=C(c1cc2ccccc2o1)N1CCOCC1	8.1%	1.0%	-1.8%	12.9%	-0.7%	1.1%
CC1CCCN(c2ccc3nncn3n2)C1 (configuration not stated)	2.3%	-13.5%	8.9%	13.5%	16.1%	-0.3%
Fc1ccc(Nc2ncnc3ccc(-c4ccoc4)cc23)cc1	u	14.6µM*	x	x	x	x
COc1ccccc1N1CCN(C(=O)c2ccc(Cl)c(S(=O)(=O)N3CCOCC3)c2)CC1	u	25.9µM*	-2.0%	u	-21.8%	-0.3%
Cc1ccc(C(c2nnnn2CCc2ccccc2)N2CCC(C)CC2)cc1 (configuration not stated)	16.4µM*	u	u	u	-30.2%	-29.4%
COc1ccc(C(CCN2CCCCC2)c2c(OC)cc(OC)c3c(-c4ccccc4)cc(=O)oc23)cc1 (configuration not stated)	u	20.6µM*	-14.4%	u	17.8µM*!	-27.5%
CC1(C)CC(=O)C2=C(C1)NC(Nc1nc3ccccc3o1)=NC2c1cccc(O)c1 (configuration not stated)	u	6.8%	x	u	-38.1%	x
Cc1ccc(OCc2ccc(-c3nc(C#N)c(N4CCC(C)CC4)o3)o2)cc1	20.6µM*	u	x	4.2%	-30.3%	x
O=C(COc1cccc2c1CCNC2=O)Nc1cccc(F)c1	u	u	-9.8%	-1.9%	-17.3%	-5.3%
CCNS(=O)(=O)c1cccc(C(=O)c2c(C)cc3ccccn23)c1	14.6µM*	u	5.9%	u	-10.3%	5.7%
COC(=O)c1scc(-c2ccc(C)cc2)c1S(=O)(=O)Nc1ccc(NC(C)=O)cc1	u	18.4µM*	x	u	-24.4%	x
CCN(CC)c1ccc(/C=N/NC(=O)CN2CCCc3ccccc32)cc1	u	u	-4.1%	u	-22.4%	-0.7%
COc1cccc2sc(Nc3nnc(-c4ccccc4Cl)o3)nc12	1.46µM*	1.64µM*	u	u	-31.9%	u
CCOC(=O)c1ccc(NC(=O)c2oc3c(c2C)-c2nn(Cc4ccccc4Cl)cc2CC3)cc1	20.6µM*	20.6µM*	x	0.0%	-6.9%	x
CN(C)c1ccc(C(=C2C=CC(=[N+](C)C)C=C2)c2ccccc2)cc1	0.596µM*	0.841µM*	x	x	x	x
COc1ccc(NC(=O)c2cc3c([nH]c4ccccc43)c(C)n2)cc1	-21.7%	-3.3%	0.9%	-8.9%	-8.0%	13.3%
CC(C)c1c(C(=O)NCC2(N3CCOCC3)CCCC2)cnn1-c1nccc(-c2cccs2)n1	-17.8%	1.3%[9.04 µM]	x	x	x	x
CC1CCN(C(=O)C2COc3ccccc3C2)CC1 (configuration not stated)	-3.4%	5.1%	x	-14.2%	-8.6%	x
Cc1cccc(-n2ncc3c2CCCC3NC(=O)C2(C(N)=O)CC2)c1C (configuration not stated)	u	10.3µM*	u	0.0%	-16.3%	-14.1%
CCC(C)[C@H]1CN=C(N)N1CCCc1cc(OC)c(OC)c(OC)c1 (some centres not stated)	-18.7%	-10.0%	0.7%	-27.3%	-10.8%	-1.4%
COc1ccccc1C(=O)NCCOc1ccc(C(C)(C)C)cc1	20.6µM*	u	-5.8%	-18.8%	-33.9%	-6.5%
O=C(COc1ccccc1)N1N=C(c2cccnc2)CC1(O)C(F)(F)F (configuration not stated)	-29.9%	-5.4%	6.0%	0.0%	0.9%	7.3%
S=C(c1ccc(-c2cccc(Cl)c2)o1)N1CCCCC1	u	-3.6%	-14.0%	u	-16.0%	-10.4%
N#CC1=C(SCC(N)=O)NC2=C(C(=O)c3ccccc32)C1c1ccc(Cl)cc1 (configuration not stated)	16.4µM*	29.1µM*	5.4%	-0.1%	12.6%	-0.6%
O=[N+]([O-])c1cc(C(F)(F)F)ccc1NCCCCNS(=O)(=O)c1ccc2ccccc2c1	23.1µM*	20.6µM*	u	-22.1%	2.0%	-5.3%
SMILES	DT40 TDP1 no CPT	DT40 TDP1 CPT	HT1080 IDH1KD tx	TGFb SMAD3 inh	HepG2 viability	HT1080-NT tox
CCc1nc2sc3ccccc3c(=O)c2c(=O)n1Cc1ccco1	-29.2%	u	25.9µM*	-3.1%	-8.4%	u
COc1ccc(CNC(=O)Nc2ccc3c(c2)c(=O)n(C)n3Cc2cccc(C(F)(F)F)c2)cc1	23.1µM*	u	u	-27.1%	-3.2%	-17.2%
CCNC(=O)C1(C)CCCN(CCOc2ccc(OC)cc2)C1 (configuration not stated)	-16.2%	-2.5%	1.3%	-0.1%	-0.1%	19.0%
CCOc1ccc(CC(=O)NCCS(=O)(=O)N2CCN(c3ccccc3OC)CC2)cc1	20.6µM*	11.6µM*	x	u	-18.5%	x
O=S(=O)(c1ccccc1)N1CCC2(CCN(c3ccc(-c4ccccc4)cc3)CC2)CC1	-6.2%	u	x	x	x	x
O=[N+]([O-])c1ccc(-c2ccc(/C=N/Nc3nc(NCc4ccccc4)nc(N4CCOCC4)n3)o2)cc1	16.4µM*	9.2µM*	16.4µM*	-25.7%	-54.7%	18.4µM*
c1ccc(CCNc2nc(-c3ccncc3)cs2)cc1	u	u	-14.2%	0.4%	-41.5%	-7.2%
COc1ccc(C=CC(=O)c2ccc([N+](=O)[O-])cc2)cc1	-26.6%	-6.8%	-20.1%	0.0%	14.5%	12.2%
C/C(=N\NC(=O)C(c1ccccc1)c1ccccc1)c1ccc(O)cc1	u	u	-4.1%	-6.8%	-9.0%	-4.0%
Cc1cc(=O)n(Cc2cccc(F)c2)c2c1c(C)nn2-c1cccc(F)c1	-0.7%	-12.9%	x	18.1%	-7.8%	x
CCc1nnc(NS(=O)(=O)c2ccc(NC(=S)NC(=O)/C=C/c3ccccc3)cc2)s1	-17.7%	16.8%	-1.0%	u	-12.1%	2.6%
Cc1ccc(NC(=O)COC(=O)/C(=C/c2cccs2)c2cccs2)cc1S(=O)(=O)N(C)C	14.6µM*	16.4µM*	-8.0%	u	-8.0%	-8.5%
